± gives the standard deviation.
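Also: 1 nM active piRISC with 0.1 nM target library at 33 °C single turnover.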

This assay relates to MILI (PIWIL2) piRISC loaded with L1MC piRNA (26 nt). Briefly: pre-steady-state target cleavage rate (min^-1); guide: L1MC piRNA 5'p-UAACUAAAUACUAUGCAAGCUGUAGG; MIWI and MILI are mouse PIWI proteins and EfPiwi is from a freshwater sponge; tags in brackets are library labels; higher = faster piRNA-guided slicing of the target. Conditions: auxiliary factor: 500 nM mouse GTSF1. In outline: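 In HEPES–potassium acetate buffer at 33 °C, […] transcribed, DNA-blocked target RNA library was mixed with 1 nM active affinity-purified piRISC carrying one synthetic guide, with or without 500 nM GTSF1 partner protein, for 0–8 or 0–960 min. Uncleaved targets were sequenced and normalised to depth and to weakly complementary targets; three trials were pooled and k3 was capped at 0.0001 min^-1. The pre-steady-state cleavage rate followed from a burst-and-steady-state fit.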
Regarding UCCUGCUACUGCUUGCAUAGUAUUUUGUUA, the “pre-steady-state target cleavage rate” value is 0.138 ± 0.024.

For the sequence UCCUCCUUCAGGUUGCAUAGUAUUUAGUUA, the “pre-steady-state target cleavage rate” value was 0.239 ± 0.013.

As for UCCUGGAUCAGCUUCAUAGUAUUUAGUUA, the “pre-steady-state target cleavage rate” value amounted to 0.235 ± 0.012.

In the case of “UCCUGGUACAGCUUGCAUAGUAUUUAGUUG [g2:g24:cont:t1G]”, the “pre-steady-state target cleavage rate” value amounted to 0.218 ± 0.018.

Take UCCUGGAUGACGUUGCAUAGUAUUUAGUUA: the “pre-steady-state target cleavage rate” value was 0.176 ± 0.02.

Regarding UCCUCCUACAGGAAGCAUAGUAUUUAGUAA, the “pre-steady-state target cleavage rate” value worked out at 0.247 ± 0.018.

With UCCUCCAACAGCUUGCAUAGUAAUUAGUUA, the “pre-steady-state target cleavage rate” value is 0.228 ± 0.018.

With UCCUGGAUCACCUAGCAUAGUAUUUAGUUA, the “pre-steady-state target cleavage rate” value worked out at 0.17 ± 0.025.

With UCCUGCUACAGCUUGGAUAGUAUUAAGUUA, the “pre-steady-state target cleavage rate” value was 0.198 ± 0.031.

On to UCCUGCUACAGCUUGCAUAGUAUUUAGUCA, for which the “pre-steady-state target cleavage rate” value was 0.202 ± 0.033.

In the case of UCCUGGAACAGCUACCAUAGUAUUUAGUUA, the “pre-steady-state target cleavage rate” value came out at 0.174 ± 0.016.

UCCUCCUACAGUCUUGCAUAGUAUUUAGUUA: the “pre-steady-state target cleavage rate” value came to 0.252 ± 0.018.

As for UCCUGGAUGUACUUGCAUAGUAUUUAGUUA, the “pre-steady-state target cleavage rate” value stood at 0.0966 ± 0.016.

Consider UCCUGCUACUGCUUGGAUAGUAUUUAGUUA, for which the “pre-steady-state target cleavage rate” value was 0.221 ± 0.016.

Turning to UCCUCCUACAGCUUGCAUAGUCAUUUAGUUA, the “pre-steady-state target cleavage rate” value amounted to 0.0182 ± 0.0076.

For the sequence UCCUCCUCCAGCUUGCAUAGUAUUUAGUUA, the “pre-steady-state target cleavage rate” value was found to be 0.265 ± 0.019.

In the case of UCCUGGAUCAGCAUGCAAAGUAUUUAGUUA, the “pre-steady-state target cleavage rate” value was 0.098 ± 0.011.

Regarding UCCUCCUACAGCUUGCAUAGUAUCUUAGUUA, the “pre-steady-state target cleavage rate” value stood at 0.285 ± 0.022.

Regarding UCCUGGUACUAGCUUGCAUAGUAUUUAGUUA, the “pre-steady-state target cleavage rate” value came out at 0.068 ± 0.021.

For the sequence UCCUGGAUCAGGUUGCAUAGUAUUUAGUUA, the “pre-steady-state target cleavage rate” value worked out at 0.182 ± 0.02.

Take UCCUGGAUCACCUUGCAUAGUAAUUAGUUA: the “pre-steady-state target cleavage rate” value came to 0.198 ± 0.03.

Take UCCUGGAUGAGCUUGCCUAGUAUUUAGUUA: the “pre-steady-state target cleavage rate” value was 0.194 ± 0.014.

In the case of UCCUGGAACAUGCUUGCAUAGUAUUUAGUUA, the “pre-steady-state target cleavage rate” value was 0.184 ± 0.011.

With UCCUGCUUCUGCUUGCAUAGUAUUUAGUUA, the “pre-steady-state target cleavage rate” value was determined as 0.199 ± 0.016.

As for “UCCUGGAACAGCUUGCAUAGUAUUUAGUUU [g2:g23:cont:t1U]”, the “pre-steady-state target cleavage rate” value was found to be 0.278 ± 0.02.

For UCCUGGAUGACCUUGGAUAGUAUUUAGUUA, the “pre-steady-state target cleavage rate” value stood at 0.14 ± 0.013.

In the case of UCCUGGAUGUCGUUCGCAUAGUAUUUAGUUA, the “pre-steady-state target cleavage rate” value is 0.101 ± 0.013.

For the sequence UCCUGCUAGAGGUUGCAUAGUAUUUAGUUA, the “pre-steady-state target cleavage rate” value was 0.2 ± 0.011.

For the sequence UCCUCCUGACAGCUUGCAUAGUAUUUAGUUA, the “pre-steady-state target cleavage rate” value came to 0.217 ± 0.018.

Regarding UCCUGGAACAGCUUGCAUAGUAUUGUAGUUA, the “pre-steady-state target cleavage rate” value was found to be 0.151 ± 0.02.

In the case of UCCUGCUACAGCUUCGCAUAGUAUUUAGUUA, the “pre-steady-state target cleavage rate” value came to 0.268 ± 0.019.

For UCCUCCUACAGCUUUCAUAGUAUUUAGUUA, the “pre-steady-state target cleavage rate” value came to 0.213 ± 0.017.

With UCCUGGUACAGCUCUGCAUAGUAUUUAGUUA, the “pre-steady-state target cleavage rate” value came to 0.243 ± 0.018.

With UCCUCCUACAGCUUGCAUAGUAAAUAGUUA, the “pre-steady-state target cleavage rate” value was 0.201 ± 0.022.

As to UCCUCCUACAGCUUGCAUAGUAUUUAGUAUA, the “pre-steady-state target cleavage rate” value stood at 0.258 ± 0.028.

Turning to UCCUCGAUCAGCUUGCAUAGUAUUUAGUUA, the “pre-steady-state target cleavage rate” value is 0.316 ± 0.017.

In the case of UCCUGGAUGAGCUUGCAUAGUAUUCAGUUA, the “pre-steady-state target cleavage rate” value stood at 0.136 ± 0.026.

Turning to UCCUGGAUCUGCUUGCAUAGUAUAUAGUUA, the “pre-steady-state target cleavage rate” value stood at 0.191 ± 0.019.

Take UCCUCCUAGAGCUUGCAUAGUAUUUAGUAA: the “pre-steady-state target cleavage rate” value is 0.201 ± 0.021.

UCCUGCUACAGCUGUGCAUAGUAUUUAGUUA: the “pre-steady-state target cleavage rate” value was 0.263 ± 0.025.

Values taken from the supplement of paper PMC10338343.
